Data from PubChem BioAssay (EPA / NIEHS).
Several values for one entry are separate records, joined by “and”; a condition that tells them apart may be missing. Equal entries are not always repeated. Some structures have more than one record in an assay (separate samples or runs), and their calls can disagree. Activity calls are given as the source filed them. How the source made its calls: active means hit-call score of the fitted dose curve at least 0.9, where 1 is the maximum; inactive means score below 0.9.

How the values were obtained:
[1] = read-out: Macrophage colony-stimulating factor (MCSF), CSF1 (gene 1435); test: BSK_hDFCGF_MCSF: BioMAP Diversity Plus: hDFCGF Assay for Macrophage colony-stimulating factor (MCSF) Biomarker Activity (AID 2283060); settings: primary human foreskin fibroblasts; actives raise or lower the signal
In short: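 ELISA read-out of M-CSF in human dermal foreskin fibroblast cultures, 24 h after chemical dosing; gain or loss of signal fitted bidirectionally relative to DMSO baseline.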

[2] = read-out: Monokine induced gamma interferon (MIG), CXCL9 (gene 4283); test: BSK_hDFCGF_MIG: BioMAP Diversity Plus: hDFCGF Assay for Monokine induced gamma interferon (MIG) Biomarker Activity (AID 2283063); settings: primary human foreskin fibroblasts; actives raise or lower the signal
In short: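 Fibroblasts (human foreskin, primary) dosed, 24 h, MIG by ELISA; fit bidirectional vs DMSO.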

[3] = read-out: Matrix Metallopeptidase 1 (MMP1), MMP1 (gene 4312); test: BSK_hDFCGF_MMP1: BioMAP Diversity Plus: hDFCGF Assay for Matrix Metallopeptidase 1 (MMP1) Biomarker Activity (AID 2283064); settings: primary human foreskin fibroblasts; actives raise or lower the signal
In short: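 MMP1 levels quantified by ELISA 24 h after dosing human dermal fibroblast cultures, with parallel SRB total-protein staining for overt cytotoxicity. Data fitted in both directions against DMSO baseline.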

[4] = read-out: Plasminogen activator inhibitor-1 (PAI1), SERPINE1 (gene 5054); test: BSK_hDFCGF_PAI1: BioMAP Diversity Plus: hDFCGF Assay for Plasminogen activator inhibitor-1 (PAI1) Biomarker Activity (AID 2283066); settings: primary human foreskin fibroblasts; actives raise or lower the signal
In short: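 ELISA readout of PAI-1 from primary human skin fibroblast cultures, 24 h after compound addition. Gain or loss of signal was fitted bidirectionally against DMSO baseline.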

[5] = read-out: Intercellular Adhesion Molecule 1 (ICAM1), ICAM1 (gene 3383); test: BSK_KF3CT_ICAM1: BioMAP Diversity Plus: KF3CT Assay for Intercellular Adhesion Molecule 1 (ICAM1) Biomarker Activity (AID 2283067); settings: primary human keratinocytes with fibroblasts; actives raise or lower the signal
In short: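 ELISA readout of ICAM-1; KF3CT human skin co-culture (keratinocytes + foreskin fibroblasts), 24 h post-dose; gain/loss fit vs DMSO baseline.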

[6] = read-out: Interferon-gamma inducible Protein 10 (IP10), CXCL10 (gene 3627); test: BSK_KF3CT_IP10: BioMAP Diversity Plus: KF3CT Assay for Interferon-gamma inducible Protein 10 (IP10) Biomarker Activity (AID 2283068); settings: primary human keratinocytes with fibroblasts; actives raise or lower the signal
In short: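 Signal is secreted/surface IP-10 by ELISA in a human primary skin co-culture of keratinocytes and foreskin fibroblasts, taken 24 h post-dosing; DMSO served as negative control.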

[7] = BSK_KF3CT_SRB: Viability Assessment in the BioMAP Diversity Plus: KF3CT Assay (AID 2283069); settings: primary human keratinocytes with fibroblasts;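 further: total protein by sulforhodamine B staining as a cytotoxicity measure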
In short: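 Cytotoxicity was gauged by SRB staining (0.1% SRB, 10% TCA fixation, 560 nm) of parallel cultures at 24 h. The cells were primary human skin keratinocytes co-cultured with fibroblasts, and activity was fitted in both directions against DMSO.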

[8] = read-out: Interleukin-1 alpha (IL1a), IL1A (gene 3552); test: BSK_KF3CT_IL1a: BioMAP Diversity Plus: KF3CT Assay for Interleukin-1 alpha (IL1a) Biomarker Activity (AID 2283070); settings: primary human keratinocytes with fibroblasts; actives raise or lower the signal
In short: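 IL-1a was detected by ELISA 24 h after chemical treatment of a co-culture of human skin keratinocytes and foreskin fibroblasts. Gain or loss of signal was fitted against the DMSO baseline.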

[9] = read-out: TIMP metallopeptidase inhibitor 2 (TIMP2), TIMP2 (gene 7077); test: BSK_KF3CT_TIMP2: BioMAP Diversity Plus: KF3CT Assay for TIMP metallopeptidase inhibitor 2 (TIMP2) Biomarker Activity (AID 2283071); settings: primary human keratinocytes with fibroblasts; actives raise or lower the signal
In short: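 ELISA readout of TIMP-2 in keratinocyte plus foreskin fibroblast co-cultures (human skin primary cells), 24 h post-dose. Gain or loss of signal fitted relative to DMSO.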

[10] = read-out: C-C motif chemokine 2 (Homo sapiens) (UniProt P13500); test: BSK_KF3CT_MCP1: BioMAP Diversity Plus: KF3CT Assay for Monocyte Chemoattractant Protein 1 (MCP1/CCL2) Biomarker Activity (AID 2283073); settings: primary human keratinocytes with fibroblasts; actives raise or lower the signal
In short: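 KF3CT skin co-culture (keratinocytes/foreskin fibroblasts), 24 h post-dose; MCP-1 by ELISA; gain/loss of signal fit bidirectionally vs DMSO baseline.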

[11] = read-out: Matrix Metallopeptidase 9 (MMP9), MMP9 (gene 4318); test: BSK_KF3CT_MMP9: BioMAP Diversity Plus: KF3CT Assay for Matrix Metallopeptidase 9 (MMP9) Biomarker Activity (AID 2283074); settings: primary human keratinocytes with fibroblasts; actives raise or lower the signal;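 on AC50: MMP9 protein level quantified by ELISA in the co-culture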
In short: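 MMP-9 quantified by ELISA after 24 h chemical treatment of primary human skin keratinocyte/fibroblast co-cultures; gain or loss fitted against DMSO, with parallel SRB staining (0.1% SRB, 560 nm) for overt cytotoxicity.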

[12] = read-out: urokinase plasminogen activator (uPA), PLAU (gene 5328); test: BSK_KF3CT_uPA: BioMAP Diversity Plus: KF3CT Assay for urokinase plasminogen activator (uPA) Biomarker Activity (AID 2283075); settings: primary human keratinocytes with fibroblasts; actives raise or lower the signal
In short: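 ELISA read-out of uPA 24 h after dosing human skin keratinocytes co-cultured with foreskin fibroblasts. Signal change fitted both ways relative to DMSO; sulforhodamine B on parallel cultures marks overt cytotoxicity.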

CD40, CD40 (gene 958) = test: BSK_LPS_CD40: BioMAP Diversity Plus: LPS Assay for CD40 Biomarker Activity (AID 2283076); settings: primary human HUVEC with PBMC; actives raise or lower the signal
In short: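 ELISA readout of CD40 in HUVEC/PBMC co-culture (BSK_LPS system), 24 h post-dosing; bidirectional curve fit, DMSO baseline; parallel SRB total-protein staining for cytotoxicity.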

[13] = read-out: Interleukin-8 (IL8), CXCL8 (gene 3576); test: BSK_LPS_IL8: BioMAP Diversity Plus: LPS Assay for Interleukin-8 (IL8) Biomarker Activity (AID 2283078); settings: primary human HUVEC with PBMC; actives raise or lower the signal
In short: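 HUVEC + PBMC co-culture, LPS-activated; test chemicals dosed, IL-8 read by ELISA at 24 h. Bidirectional curve fit vs DMSO baseline (gain or loss of signal).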

[14] = BSK_LPS_SRB: Viability Assessment in the BioMAP Diversity Plus: LPS Assay (AID 2283079); settings: primary human HUVEC with PBMC;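 further: total protein by sulforhodamine B absorbance as a cytotoxicity measure; measured one day after compound addition; fitted in both directions against DMSO so loss or gain of signal counts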
In short: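 HUVEC + PBMC co-culture, LPS-stimulated; compound 24 h. 10% TCA fix, 0.1% SRB stain, A560. Bidirectional fit vs DMSO.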

[15] = BSK_hDFCGF_SRB: Viability Assessment in the BioMAP Diversity Plus: hDFCGF Assay (AID 2283061); settings: primary human foreskin fibroblasts;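 further: cells exposed to compound for 24 h before the read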
In short: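 Primary human foreskin fibroblasts; 24 h post-dose; fixed 10% TCA, stained 0.1% SRB, A560 read; total protein as overt cytotoxicity measure; curves fit bidirectionally vs DMSO control.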

[16] = read-out: TIMP metallopeptidase inhibitor 1 (TIMP1), TIMP1 (gene 7076); test: BSK_hDFCGF_TIMP1: BioMAP Diversity Plus: hDFCGF Assay for TIMP metallopeptidase inhibitor 1 (TIMP1) Biomarker Activity (AID 2283062); settings: primary human foreskin fibroblasts; actives raise or lower the signal
In short: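 ELISA readout of TIMP-1 from human dermal foreskin fibroblast cultures 24 h post-dosing. Curves were fitted in both directions against DMSO baseline, with SRB total-protein staining in parallel cultures as a cytotoxicity check.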

[17] = read-out: Vascular cell adhesion molecule 1 (VCAM1), VCAM1 (gene 7412); test: BSK_hDFCGF_VCAM1: BioMAP Diversity Plus: hDFCGF Assay for Vascular cell adhesion molecule 1 (VCAM1) Biomarker Activity (AID 2283065); settings: primary human foreskin fibroblasts; actives raise or lower the signal;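 on AC50: VCAM-1 protein level quantified by ELISA after 24 h chemical exposure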
In short: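 ELISA read-out of VCAM-1 on human skin fibroblasts, 24 h post-dose; gain or loss of signal fitted bidirectionally against DMSO baseline.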

[18] = read-out: Transforming growth factor beta 1 (TGFb1), TGFB1 (gene 7040); test: BSK_KF3CT_TGFb1: BioMAP Diversity Plus: KF3CT Assay for Transforming growth factor beta 1 (TGFb1) Biomarker Activity (AID 2283072); settings: primary human keratinocytes with fibroblasts; actives raise or lower the signal
In short: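 Read-out: ELISA for TGF-b1 in keratinocyte/foreskin fibroblast human skin co-culture, 24 h after dosing; bidirectional curve fit vs DMSO baseline; gain or loss of signal scored.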

Measured: AC50

O=C(O)C(F)(F)C(F)(F)C(F)(F)C(F)(F)C(F)(F)C(F)(F)C(F)(F)C(F)(F)C(F)(F)C(F)(F)C(F)(F)C(F)(F)F
inactive: [1] | [3] | [4] | [5] | [6] | [7] | [9] | [10] | [11] | [12] | CD40, CD40 (gene 958) | [13] | [14]
active: [1] 6.46 µM | [2] 2.35 µM and 1.17 µM | [3] 1.6 µM | [6] 22.5 µM | [8] 4.28 µM and 3.91 µM

O=S(=O)(O)C(F)(F)C(F)(F)C(F)(F)C(F)(F)C(F)(F)C(F)(F)C(F)(F)F
inactive: [1] | [15] | [16] | [2] | [3] | [17] | [4] | [5] | [6] | [7] | [8] | [9] | [10] | [11] | [12] | CD40, CD40 (gene 958) | [13] | [14]

CC(=O)Nc1ccc(N=Nc2cc(C)ccc2O)cc1
active: [1] 30.8 µM | [2] 33.8 µM | [3] 31 µM | [17] 30.2 µM | [5] 20 µM | [6] 34 µM | [8] 20 µM
inactive: [15] | [4] | [7] | [9] | [18] | [10] | [11] | [12] | CD40, CD40 (gene 958) | [13] | [14]

C#C[C@]1(O)CC[C@H]2[C@@H]3CCc4cc(OC)ccc4[C@H]3CC[C@@]21C
inactive: [1] | [15] | [2] | [3] | [17] | [5] | [6] | [7] | [10] | [13] | [14]
active: [4] 0.016 µM | [8] 3.97 µM | [9] 5.41 µM | [18] 2.14 µM | [11] 7.71 µM | [12] 9.89 µM | CD40, CD40 (gene 958) 20 µM

C=CC(=O)OCC(F)(F)C(F)(F)C(F)(F)C(F)(F)C(F)(F)C(F)(F)C(F)(F)F
inactive: [1] | [15] | [16] | [2] | [3] | [4] | [5] | [6] | [7] | [8] | [9] | [10] | [11] | [12] | CD40, CD40 (gene 958) | [13] | [14]

NC(=O)C(F)(F)C(F)(F)C(F)(F)C(F)(F)F
inactive: [1] | [15] | [16] | [2] | [3] | [4] | [5] | [6] | [7] | [8] | [9] | [10] | [11] | [12] | CD40, CD40 (gene 958) | [13] | [14]
